Records with an inconclusive call do not appear. Calls of active or inactive are those of the source. Calls follow the shape of the dose curve; as a rule, active = well fitted curve in the direction sought with a large enough effect; inconclusive = small, poorly fitted or top-dose-only effect, or another doubt; inactive = no such curve, though single readings can be large or run the other way.

Sequence of Alpha-galactosidase A (Homo sapiens) (P06280 whole entry, looked up): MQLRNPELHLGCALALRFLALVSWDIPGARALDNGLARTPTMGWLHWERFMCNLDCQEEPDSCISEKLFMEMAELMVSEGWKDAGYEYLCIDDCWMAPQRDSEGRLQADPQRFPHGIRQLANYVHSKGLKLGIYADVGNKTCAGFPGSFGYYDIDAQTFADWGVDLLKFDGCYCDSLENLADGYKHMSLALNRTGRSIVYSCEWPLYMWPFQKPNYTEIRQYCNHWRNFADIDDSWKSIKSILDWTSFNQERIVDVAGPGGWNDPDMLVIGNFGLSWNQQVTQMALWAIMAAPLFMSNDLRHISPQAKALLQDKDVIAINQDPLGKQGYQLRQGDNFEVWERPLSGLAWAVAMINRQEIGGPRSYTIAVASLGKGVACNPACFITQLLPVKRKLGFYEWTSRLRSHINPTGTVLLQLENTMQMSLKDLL

In the assay the target is Alpha-galactosidase A (Homo sapiens) (UniProt P06280). The assay can be described thus: Activators of Human alpha-Glucosidase as a Potential Chaperone Treatment of Pompe Disease: Alpha-Galactosidase Counter Screen. As to conditions: purified human alpha-galactosidase, 4-MU fluorogenic substrate; series mostly up to 57.1 µM; activity change, negative = inhibition: at the top concentration. The text has this:
Alpha-glucosidase is responsible for hydrolysis of terminal, non-reducing 1,4-linked alpha-D-glucose residues with release of alpha-D-glucose. It is a lysosomal hydrolase that is required for the degradation of a small percentage (1-3%) of cellular glycogen in human. Deficiency of this enzyme results in glycogen-storage disease type II (GSDII), also referred to as Pompe disease, an autosomal recessive disorder. Structurally normal glycogen is accumulated in lysosomes and cytoplasm in affected patients, primarily in muscle tissues. Excessive glycogen storage within lysosomes may interrupt normal functioning of other organelles and leads to cellular injury. In turn, this leads to enlargement and dysfunction of the entire organ involved (eg, cardiomyopathy and muscle weakness). It has reported that the improper folding and trafficking of alpha-glucosidase resulting from the genetic mutations may account for a significant number of Pompe patients. […] After screening for activators for alpha-glucosidase, we used this counter screen against alpha-galactosidase to test for specificity of the hits. NIH Chemical Genomics Center [NCGC] NIH Molecular Libraries Probe Production Centers Network [MLPCN] MLPCN Grant: MH086442-01 Assay Submitter (PI): Wei Zheng
This is a fluorogenic enzyme assay with 4-methylumbelliferyl-[…] as the substrate and human alpha-galactosidase as the enzyme preparation. Upon the hydrolysis of this fluorogenic substrate, the resulting product, 1. 4-methyllumbelliferone, can be excited at 365 nm and emits at 440 nm which can be detected by a standard fluorescence plate reader. Data were normalized to the controls for basal activity (without enzyme) and 100% activity (with enzyme). In the AC50 values were determined from concentration-response data modeled with the standard Hill equation. Assay buffer: 50 mM citric acid (titrated with potassium phosphate to pH 5.0), 0.005% Tween-20, pH 5.0. (pH 5.0 is an optimal condition for this enzyme assay) 1536-well assay protocol for the human alpha-galactosidase: (1) Add 2 ul/well of enzyme (4 nM final) (2) Add 23 nL compounds in DMSO solution. The final titration was 0.7 nM to 77 uM. (3) Add 1 ul of substrate (400 uM final) (4) Incubate at room temperature for 20 min. (5) Add 2 ul stop solution (1M NaOH and 1M Glycine mixture, pH 10) (6) Detect the assay plate in a ViewLux plate reader (PerkinElmer) with Ex=365 nm and Em=440nm. Keywords: Alpha-glucosidase, Pompe Disease, pharmacological chaperone, chaperone therapy, high throughput screening, alpha-glucosidase inhibitor, MLSMR, MLSCN, NIH Roadmap, qHTS and NCGC
For orientation: Counterscreens check selectivity or assay interference.
As to `CCCN1CNc2c(c(=O)[nH]c(=S)n2CCc2cc(C)ccc2C)C1`, the “activity change, negative = inhibition” value was 0% (inactive).
In the case of `c1csc(-c2nc(NCC3CCCO3)c3ccccc3n2)c1` (stereo unspecified), the “activity change, negative = inhibition” value is 0% [at 48.8 µM] (inactive).
The figure for `CCCN1CNc2c(c(=O)[nH]c(=S)n2CCc2cccc(C)c2C)C1` is 0% (inactive).
The figure for `CCCN1CNc2c(c(=O)[nH]c(=S)n2CCc2ccc3c(c2)OCCO3)C1` is 0% (inactive); for `O=S(=O)(c1ccc(Cl)cc1)N1CCN(c2nc(Nc3cc(Cl)ccc3O)nc3ccccc23)CC1` it is 0% [at 48.8 µM] (inactive); for `COc1ccc(CCn2c(=S)[nH]c(=O)c3nccnc32)cc1OC` it is 0% (inactive).
As to `CCCN1CNc2c(c(=O)[nH]c(=S)n2CCC(C)(C)C)C1`, the “activity change, negative = inhibition” value is 0% (inactive).
Turning to `CCCN1CNc2c(c(=O)[nH]c(=O)n2CCc2ccc(OC)c(OC)c2)C1`, the “activity change, negative = inhibition” value was 0.385% (inactive).
With `COc1ccc(C#Cc2c[nH]c(=O)c3cncnc23)cc1OC`, the “activity change, negative = inhibition” value was -8.98% (inactive).
Consider `CCCN1CNc2c(c(=O)[nH]c(=S)n2CCc2c(C)cccc2C)C1`, for which the “activity change, negative = inhibition” value is 0% (inactive).
The figure for `COc1ccc(C#Cc2cnc(Cl)c3cncnc23)cc1OC` is 3.52% [at 48.8 µM] (inactive).
Regarding `COc1ccc(CCn2c(=S)[nH]c(=O)c3c(C)cc(C)nc32)cc1OC`, the “activity change, negative = inhibition” value was 19.6% (inactive).
In the case of `O=S(=O)(c1ccc(Cl)cc1)N1CCN(c2nc(-c3cccs3)nc3ccccc23)CC1`, the “activity change, negative = inhibition” value is 0% (inactive).
Consider `COc1ccc(CCn2c3c(c(=O)[nH]c2=S)CN(c2ccccc2)CN3)cc1OC`, for which the “activity change, negative = inhibition” value was 0% (inactive).
The figure for `CCCN1CNc2c(c(=O)[nH]c(=S)n2CCc2ccsc2)C1` is 0% (inactive); for `OCCNc1nc(-c2cccs2)nc2ccccc12` it is 0% (inactive); for `COc1ccc(CCn2c3c(c(=O)[nH]c2=S)CN(C)CN3)cc1OC` it is 0% (inactive).
Consider `COc1ccc(CCn2c3c(c(=O)[nH]c2=S)CN(C(C)C)CN3)cc1OC`, for which the “activity change, negative = inhibition” value is 0% (inactive).
On to `CCCN1CNc2c(c(=O)[nH]c(=S)n2Cc2ccc(OC)c(OC)c2)C1`, for which the “activity change, negative = inhibition” value is 0% (inactive).
The figure for `COc1ccc(CCc2c[nH]c(=O)c3cncnc23)cc1OC` is -5.98% (inactive); for `CCCN1CNc2c(c(=O)[nH]c(=S)n2CCc2ccc(C)c(C)c2)C1` it is 0% (inactive).
